# Results from PubChem BioAssay AID2058 (Sanford-Burnham Center for Chemical Genomics, 2009).
# Screen size: about 290,000 compounds; about 150 (0.052%) were called active. The full list was thinned out, with actives kept by preference. Entries with a potency or affinity are not part of this list. Values without a mark were called inactive.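 Rule for the calls: active = inhibition of at least 50% with at least 30 cells and total cytoplasm GFP at most 10,000,000; inconclusive = under 30 cells or total GFP of 10,000,000 plus; inactive = the rest.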
# Molecular target: G-protein coupled receptor 35 (Homo sapiens) (UniProt Q9HC97)
# Sequence (Q9HC97 whole entry, looked up): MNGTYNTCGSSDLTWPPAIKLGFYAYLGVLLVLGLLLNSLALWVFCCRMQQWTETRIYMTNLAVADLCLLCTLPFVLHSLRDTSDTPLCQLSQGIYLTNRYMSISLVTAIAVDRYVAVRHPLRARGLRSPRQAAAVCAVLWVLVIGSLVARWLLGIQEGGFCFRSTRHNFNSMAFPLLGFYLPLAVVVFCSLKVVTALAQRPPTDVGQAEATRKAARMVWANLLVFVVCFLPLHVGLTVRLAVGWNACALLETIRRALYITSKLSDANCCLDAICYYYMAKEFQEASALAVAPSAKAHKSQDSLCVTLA
# Experiment: inhibition of zaprinast-stimulated GPR35 beta-arrestin translocation – imaging, U2OS, beta-arrestin-GFP, zaprinast agonist, primary screen (AID 2058)
# Conditions: zaprinast antagonism, at 10 µM, active compounds read high
row,SMILES,inhibition
1,CC(/C=C1\SC(=S)N(CCCC(=O)Nc2ccc(C(=O)O)cc2)C1=O)=C\c1ccccc1,114% (active)
2,CC1(C)Cc2ccccc2/C(=C/C(=O)N2CCCCCC2)N1,7.4%
3,CC(=O)N1CC=C2C(C#N)=C(N)C(C#N)(C#N)C(C)C2C1 (stereo unspecified),13.2%
4,CCCN1C=CC(=C/C=C(\C#N)C(=O)OCC)C=C1,7.2%
5,CSc1ccc(C2c3[nH]c4ccccc4c3CCN2C(=O)c2ccnn2C)cc1 (stereo unspecified),-11.7%
6,C/C=C(\C)C(=O)NCCN1C2=NC[C@@H](Cc3ccccc3)N2C[C@H]1Cc1ccc(O)cc1,1%
7,COc1ccc(CCC(=O)Nc2ccc(Cl)c(S(=O)(=O)N3CCCC3)c2)cc1,-7.8%
8,O=C(CCN1C(=O)/C(=C/c2ccc(Cl)cc2)SC1=S)Nc1cccc(C(=O)O)c1,1.5%
9,COc1cccc(N2C(=O)CC(NNC(=O)c3cccs3)C2=O)c1 (stereo unspecified),-15.4%
10,O=C(/C=C\c1ccccc1)NCC(=O)N/N=C/c1ccc(O)cc1O,10.7%
11,CC1=C(C(=O)Nc2ccc(Cl)cc2C(=O)N2CCC(C(N)=O)CC2)SCCO1,16.5%
12,O=C(CSCc1ccc(Cl)cc1)Nc1ccc(Br)cc1C(=O)O,2.2%
13,CC(=O)NNC(=O)CN1C(=O)/C(=C/c2ccccc2)SC1=S,-0.2%
14,Cn1c(=O)n(CC(=O)N2CCOCC2)c2ccccc21,-9.9%
15,O=C(CCN1C(=O)/C(=C\C=C\c2ccccc2)SC1=S)Nc1ccc(C(=O)O)cc1,1.6%
16,CCn1c(O)c(/C=C/C=C/C=Nc2ccccc2)sc1=S,-0.5%
17,CCC(=O)c1c[nH]c(C(=O)NCCc2ccccn2)c1,-8%
18,CCC(NC(=O)NC1CCCCC1)c1ccccc1 (stereo unspecified),103% (active)
19,Cc1ccc2nc(/C(C#N)=C/c3ccccc3C(=O)O)[nH]c2c1,-7.1%
20,O=C(CCN1C(=O)/C(=C/c2ccc3c(c2)OCO3)SC1=S)Nc1ccccc1,15.7%
21,N#C/C(=C/c1ccc(N2CCCCCC2)o1)c1ccc(Cl)cc1,87.6% (active)
22,CCOCC(O)CS(=O)(=O)c1ccccn1 (stereo unspecified),-4.6%
23,CCCN1C=CC(=CC=C(C#N)C#N)C=C1,59.2% (active)

row,SMILES,inhibition
1,C#CCOCCOCCOCCNc1nc(N2CCN(C(=O)[C@H]([C@@H](C)CC)n3cc(CCCN=C(N)N)nn3)CC2)nc(N2CCN(C(=O)[C@H](Cc3ccc(O)cc3)n3cc(CCO)nn3)CC2)n1,-6.4%
2,Cc1cc(/C=C(\C#N)c2nc3ccccc3[nH]2)c(C)n1C,-1.1%
3,COc1cc(/C=N/O)cc(Cl)c1OC,1.8%
4,N#C/C(=C\c1ccccc1OCC(=O)O)c1nc2ccccc2[nH]1,-0.8%
5,COc1cccc(CNS(=O)(=O)c2ccc3c(c2)N(C(C)=O)CCO3)c1,-10.2%
6,CN1CC=C2C(C#N)=C(N)C(C#N)(C#N)[C@H](c3ccoc3)[C@H]2C1,74.6% (active)
7,CC(C)S(=O)(=O)C1=NSC2=NC(=O)/C(=C\c3ccc(-c4cccc(C(=O)O)c4)o3)C(=N)N21,-1.8%
8,O=C1CC(c2ccccc2)N1c1ccccc1 (stereo unspecified),8.1%
9,N#C/C(=C/c1ccc(N2CCCCCC2)o1)c1cccc(F)c1,104% (active)
10,N=C1/C(=C\c2ccc(-c3cccc(Cl)c3)o2)C(=O)N=C2SC=C(c3ccccc3)N12,-1.6%
11,N#C/C(=C\c1ccc(N2CCOCC2)o1)C(=O)NC1CCCCC1,8.1%
12,CC(C)NC(=O)/C(C#N)=C\c1ccc(N(C)C)o1,50% (active)
13,Cc1ccc(S(=O)(=O)N(C)c2ccc(C(=O)NCCc3ccccc3)cc2)cc1,3.9%
14,Cc1ccc(C(OCC(O)CNC(CO)C(O)c2ccc([N+](=O)[O-])cc2)c2ccccc2)cc1 (stereo unspecified),2%
15,Oc1ccccc1C1=NN(c2ccccc2)C(c2ccc(F)cc2)C1 (stereo unspecified),1.5%
16,COc1ccc(C(=O)/C=C/C(=O)N(CC(=O)NC2CCCCC2)CC2CCCO2)c(O)c1 (stereo unspecified),69.1% (active)
17,COc1ccc(C(=O)NNS(=O)(=O)c2ccccc2)cc1,-5.9%
18,CCCn1c(=O)[nH]c(=O)c2c1nc(-c1ccc(C(F)(F)F)cc1)n2CCOC,2.1%
19,CCOC(=O)CN1CC23C=CC(O2)C(C(=O)NCc2ccccc2OC)C3C1=O (stereo unspecified),13.9%
20,COc1cc(/C=N/N=C(N)N)ccc1OCc1ccccc1Cl,-8.2%
21,CC(C)Cn1c(N)c(C(=O)COC(=O)/C=C/c2cccs2)c(=O)n(C)c1=O,12.1%
22,CSC1=NSC2=NC(=O)/C(=C/c3coc4ccccc4c3=O)C(=N)N12,4.5%
23,N#CC(C#N)=C1C=C2C=C(N3CCCCCC3)CCC2CC1 (stereo unspecified),46%

row,SMILES,inhibition
1,O=C(CCc1nnc2n(Cc3ccc(F)cc3)c(=O)c3ccccc3n12)NCCCN1CCOCC1,-5.8%
2,CCCC1C2CN(C(C)C)CC=C2C(C#N)=C(N)C1(C#N)C#N (stereo unspecified),112% (active)
3,CCC1(C)Cc2ccccc2-c2[nH][nH]c(=O)c21 (stereo unspecified),-5.1%
4,CCC(C)[C@H](NC(=O)N1CCn2c1nc1ccccc12)C(=O)NCC1CCCO1 (stereo partly specified),-10.9%
5,Cc1nc2c(C(=O)NCc3ccc4c(c3)OCO4)cnn2c(C)c1Cc1ccc(F)cc1Cl,-16.4%
6,O=S(=O)(NCCSc1ccccc1)c1cccs1,-13.8%
7,CSc1nc2ccccc2cc1/C=C(\C#N)c1ccccc1,3.1%
8,O=C(CCCC(=O)N(c1ccc(F)cc1)C(C(=O)NC1CCCC1)c1ccc(O)cc1)Nc1ccccn1 (stereo unspecified),6.8%
9,CCCN1CC=C2C(C#N)=C(N)C(C#N)(C#N)C(c3cccc(OC)c3OC)C2C1 (stereo unspecified),101% (active)
10,O=C1CCCN2N=C(SCC(=O)Nc3ccccc3C(F)(F)F)SC2=N1,1.9%
11,CCn1c2ccccc2c2cc(NC(=O)c3ccc([N+](=O)[O-])cc3)ccc21,-16.2%
12,Cc1ccc(C(=O)C(C)OC(=O)c2cc3cc([N+](=O)[O-])ccc3oc2=O)cc1 (stereo unspecified),-8.8%
13,Cc1ccc2[nH]cc(/C=C/c3cc[n+](C)cc3)c2c1,29.2%
14,CN(C)/C=C1\C(=O)ON=C1c1ccccc1,-9.5%
15,Cc1ccccc1N1CCN(C2CCCN(C(=O)c3ccc(Cl)s3)C2)CC1 (stereo unspecified),0.1%
16,O=Cc1[nH]c2ccccc2c1N(C(=O)CCl)c1ccccc1,-1.1%
17,CCN(CC)c1ccc(/C=C2\SC(=O)N(C(C)C)C2=O)o1,102% (active)
18,Cc1cc(-c2nn(-c3ccccc3F)cc2CN2CCC(O)CC2)c(C)s1,-0.9%
19,O=C(/C=C/c1ccco1)Nc1ccccc1C(=O)Nc1cccc(C(=O)O)c1,-11.1%
20,CCN(CC(=O)NC1CCS(=O)(=O)C1)c1nc(-c2ccccc2)nc2ccccc12 (stereo unspecified),1.8%
21,COc1ccc(-c2nnn(CC(=O)N(CCCO)C(C(=O)NC3CCCC3)c3ccc(F)cc3)n2)cc1 (stereo unspecified),4%
22,COc1ccc(NC(=S)N(CCN2CCOCC2)Cc2cc3cc4c(cc3[nH]c2=O)OCO4)cc1,-1.5%
23,O=C(CSc1nnc(Cn2c(=O)sc3ccccc32)n1-c1ccccc1)NCC1CCCO1 (stereo unspecified),15.8%

row,SMILES,inhibition
1,CCN1C=CC2=C(C#N)C(N)C(C#N)(C#N)C(c3ccccc3C(F)(F)F)C2C1 (stereo unspecified),12.6%
2,O=C(COC(=O)Cc1ccsc1)Nc1ccc(Cl)c(S(=O)(=O)N2CCOCC2)c1,23.9%
3,CCCS(=O)(=O)c1c(S(=O)(=O)CCC)c2c3ccccc3ccn2c1C(N)=O,-10.5%
4,COC(=O)c1cnn(-c2ccc(Cl)cc2)c1/C=N/NC(N)=S,7%
5,O=C(/C=C/c1ccccc1)NC(NC(=S)Nc1cc(Cl)ccc1Cl)C(Cl)(Cl)Cl (stereo unspecified),27.8%
6,CN(C)c1ccc(/C=C/C(=O)c2cc(Cl)ccc2O)cc1,57.6% (active)
7,CC(NC(=O)CN1CCCC1)C12CC3CC(CC(C3)C1)C2 (stereo unspecified),1.4%
8,CC(C)CNS(=O)(=O)c1ccc2c(c1)OCCO2,13.4%
9,O=C1C2C3C=CC(C3)C2C(=O)N1CCCCCCN1C(=O)C2C3C=CC(C3)C2C1=O (stereo unspecified),-2%
10,CCOCCCNC(=O)C(c1ccc(Cl)cc1)N1CCN(c2ccccc2)CC1 (stereo unspecified),5.9%
11,CN(Cc1nc(-c2cccc(Cl)c2)no1)C1CCOCC1,-8.4%
12,CC(=O)Nc1sc(N/N=C\c2ccc(O)cc2)nc1-c1cccs1,-8.9%
13,CC1Cc2ccccc2N1C(=O)CSc1nc(-c2ccccc2)cs1 (stereo unspecified),-14.5%
14,O=C(CCCN1C(=O)/C(=C/c2ccco2)SC1=S)Nc1cccc(C(=O)O)c1,5.8%
15,CCn1c(CNC(=O)c2ccc(Cl)cc2)nnc1SCC(=O)N1CCOCC1,-15.6%
16,Cc1cc(=O)oc2c(C)c3occc3cc12,-1.8%
17,COc1ccccc1/C=C/C(=C1/C(=O)N(c2ccccc2)N=C1C)c1ccc(C)cc1,-2%
18,COC(=O)c1ccc(Cn2nc(C)c(Br)c2C)cc1,4%
19,CCC1C2CN(C(C)=O)CC=C2C(C#N)=C(N)C1(C#N)C#N (stereo unspecified),-14.1%
20,COc1ccccc1OCCNC(=O)Nc1cc(F)c(F)cc1Cl,3.6%
21,CC1=CC(C)(C)N(C)C(=O)N1c1ccc(Cl)cc1,20.7%
22,CN1C=CC2=C(C#N)C(N)C(C#N)(C#N)[C@H](c3ccccc3)[C@H]2C1 (stereo partly specified),38.1%
